Bioassay records: PubChem, National Center for Advancing Translational Sciences (NCATS)
HT1080 IDH1KD tx: toxicity to HT-1080 IDH1 knockdown cells (counter line) | HT-1080 IDH1 knockdown viability, ATP luminescence, 48 h | Potency, µM (highest dose often 46.1 µM), for inactives: at the highest dose activity, negative = toxicity, usual class: cytotoxic | actives 2% (n = 360,000);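 note: potency is the fitted concentration of half-maximal effect; 0% = DMSO wells and -100% = cell-free medium wells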
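Using the IDH1-knockdown HT-1080 line run in the same batch and compound series as the NT line, viability after 48 h at 37 °C was determined by CellTiter-Glo luminescence and expressed as % activity.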
HT1080NT lethal: kills 2HG-producing HT-1080-NT fibrosarcoma cells | HT-1080-NT fibrosarcoma viability, CellTiter-Glo ATP luminescence, 48 h | Potency, µM (doses to about 46.1 µM), inactives show top-dose activity, negative = less viability, hits mostly cytotoxic | actives 1.6% (n = 360,000) | AID 686970;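 note: NT is the 2HG producing partner of a matched IDH1 knockdown line; potency is the fitted concentration of half-maximal effect; 0% = DMSO-treated cells and -100% = media-only wells without cells; nearly all actives have a fitted effect of over 55% in size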
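750 cells/well, RPMI + 5% FBS; 2 h settle, compound pin-transfer, 48 h at 37 degrees C. CellTiter-Glo 10 min RT, luminescence. Normalized to DMSO and media-only wells.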
TDP1 cell CPT: DT40-hTDP1 cell growth loss with CPT. chicken DT40 Tdp1-/-;hTDP1 cells + 20 nM CPT, ATP luminescence, 48 h. Potency, µM (highest dose often 46.2 µM), for inactives: top-dose activity change, negative = growth inhibition, usual class: inhibitors. actives 12% (n = 420,000); note: potency is the fitted concentration of half-maximal effect; nearly all actives have a fitted effect of over 55% in size
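Chicken DT40 Tdp1-/- cells stably complemented with human TDP1 were seeded at 400 cells/well in medium containing 20 nM camptothecin, exposed to pin-transferred compounds, and grown at 37 °C for at least 48 hr. Viability was read as ATP luminescence.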
DT40 TDP1 no CPT: qHTS for Inhibitors of human tyrosyl-DNA phosphodiesterase 1 (TDP1): qHTS in cells in absence of CPT; Potency, µM (titrated, usually from 46.2 µM), for the others: at the highest dose activity change, negative = growth inhibition, most hits filed as inhibitors; DT40 Tdp1-/- hTDP1 cells, no CPT, ATP luminescence, 48 h; actives 15% (n = 420,000); note: potency is the fitted concentration of half-maximal effect; nearly all actives have a fitted effect of over 55% in size
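Cells were dispensed at 400 per well, compounds added by pin tool, plates incubated ≥48 hr at 37 °C, then CellTiter-Glo added for 30 min at room temperature before luminescence reading. Line: DT40 Tdp1-/- complemented with hTDP1; camptothecin omitted.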
12-LOX inh: ALOX12 (human) lipoxygenase inhibition | purified 12hLO, xylenol orange hydroperoxide absorbance | P18054 | actives 1.1% (n = 580,000) | Potency, µM (top dose mostly 108 µM), without a hit: top-dose activity change, negative = inhibition, actives largely listed as inhibitors; note: potency is the fitted concentration of half-maximal effect
Target sequence (P18054 whole entry, looked up): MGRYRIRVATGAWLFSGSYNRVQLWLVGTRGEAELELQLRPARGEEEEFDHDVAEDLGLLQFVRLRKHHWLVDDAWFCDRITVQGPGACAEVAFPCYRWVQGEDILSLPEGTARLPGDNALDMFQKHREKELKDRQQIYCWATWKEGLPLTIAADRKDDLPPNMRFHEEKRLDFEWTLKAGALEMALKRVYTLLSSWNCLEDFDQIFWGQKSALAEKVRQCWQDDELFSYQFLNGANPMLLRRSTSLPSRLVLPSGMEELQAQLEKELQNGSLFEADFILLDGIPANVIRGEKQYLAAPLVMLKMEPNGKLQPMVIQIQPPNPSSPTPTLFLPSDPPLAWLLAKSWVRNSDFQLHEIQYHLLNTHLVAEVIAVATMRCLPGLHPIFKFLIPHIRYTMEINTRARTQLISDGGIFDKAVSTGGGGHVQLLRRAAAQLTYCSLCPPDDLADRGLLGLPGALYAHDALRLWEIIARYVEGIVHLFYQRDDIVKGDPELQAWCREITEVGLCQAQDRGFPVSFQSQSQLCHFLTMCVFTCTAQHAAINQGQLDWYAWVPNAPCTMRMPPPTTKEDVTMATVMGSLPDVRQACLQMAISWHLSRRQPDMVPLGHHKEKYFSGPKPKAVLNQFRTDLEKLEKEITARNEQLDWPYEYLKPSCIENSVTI
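Purified human 12hLO (150 nM final) in 25 mM Hepes, 0.01% Triton X-100, pH 7.0 was preincubated 15 min at room temperature with compound. Then 40 uM arachidonic acid was added, 30 min. Hydroperoxide was read by Fe-XO absorbance ratio 573/405 nm.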
IL-1B inflam inh: inhibitors of inflammasome signaling (IL-1 beta secretion) | AID 743279 | THP-1 LPS/ATP IL-1B secretion, AlphaLISA, 16 h; active compounds read low | activity change, % at 57.5 µM | actives 4.7% (n = 360,000); in the data active = activity change below about -50%; inconclusive = mostly about -30% to -49%
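Secreted IL-1B measured by AlphaLISA bead assay after 16 h compound exposure of THP-1 cells; compounds (final up to 57.5 uM) added 1 h before LPS (250 ng/mL) and ATP (1.25 mM) stimulation; lower signal means less secretion.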
Starred values were filed as active, the others as inactive; ? = inconclusive; / = not tested or not shown. Shown is part of a subset that was picked to be rich in hits. Unless noted, calls come from the whole dose curve; as a rule, active = well fitted curve in the direction sought with a large enough effect; inconclusive = small, poorly fitted or top-dose-only effect, or another doubt; inactive = no such curve, though single readings can be large; an effect the other way counts as inactive or inconclusive. Unless noted, % is set by controls: 0 for no effect and ±100 for the full control effect.

SMILES	HT1080 IDH1KD tx	HT1080NT lethal	TDP1 cell CPT	DT40 TDP1 no CPT	12-LOX inh	IL-1B inflam inh
COc1cc(OC)cc(C(=O)NC(=S)NCc2ccco2)c1	?	18µM*	?	?	?	-6
O=C(CC(Nc1ccc(Cl)cc1)C(=O)O)c1ccccc1 (stereo unspecified)	-19%	2%	21µM*	-26%	?	-7
CCCN1C(=O)c2[nH]nc(-c3ccccc3O)c2C1c1ccc(OCc2ccccc2)c(OCC)c1 (stereo unspecified)	/	/	23µM*	16µM*	0%	/
O=S(=O)(c1ccc(Cl)cc1)N1CCN(c2nc(-c3cccs3)nc3ccccc23)CC1	25%	22%	-3%	?	-3%	18
COc1ccc(OC)c(NC(=O)c2oc3c(c2C)C(O)CC(C)(C)C3)c1 (stereo unspecified)	0%	6%	15µM*	?	480%	-4
C=CCn1cc(/C=N/NC(=O)COc2cccc3cccnc23)c2ccccc21	-24%	?	15µM*	16µM*	-5%	-14
O=[N+]([O-])c1ccc(N/N=C/c2cccc(O)c2O)cc1	?	?	?	15µM*	?	?
CC(C)Cc1nc(OCC(=O)N2CCCCC2)c(C#N)c2c1CCCC2	/	/	/	/	0%	/
N#Cc1nc(COc2ccc3c(c2)OCO3)oc1N1CCCCCC1	/	/	/	/	-11%	/
COc1ccc(C(=O)N2CCC(N3Cc4cnc(C)n4C3=O)CC2)cc1	/	/	/	/	34%	/
Cc1ccc(N=Nc2c(N)nn(-c3ccccc3)c2N)cc1	9.2µM*	10µM*	3.7µM*	4.6µM*	-14%	0
COc1ccc(/C=C2/SC(=S)N(Cc3ccccc3)C2=O)cc1O	?	-27%	-27%	-11%	-9%	?
COc1ccc(-c2ccc3c(N)c(C(=O)NCc4ccc(Cl)cc4)sc3n2)cc1	/	/	?	15µM*	?	/
Cc1ccc(C(=O)Nc2nc(-c3nnn(-c4cccc(C(F)(F)F)c4)c3C)ns2)cc1	/	/	3.3µM*	4.1µM*	-12%	/
Cn1nnnc1SCC(=O)N(Cc1cccs1)c1ccc2c(c1)OCCO2	/	/	/	/	0%	/
CN(C)c1ccc(CC(=O)N2CCCC(c3cc(C(=O)Nc4ccc(F)c(Cl)c4)no3)C2)cc1 (stereo unspecified)	?	-25%	16µM*	23µM*	-16%	-1
COC(=O)C1Cc2ccccc2CN1C(=O)CCl (stereo unspecified)	15µM*	8.2µM*	15µM*	15µM*	-10%	-97*
O=[N+]([O-])c1ccc(O)c(C=Nc2ccc3nc(-c4ccccc4)[nH]c3c2)c1	-24%	-29%	-8%	-23%	14%	-2
COc1cccc2c(=O)cc(C)n(CC(=O)Nc3ccccc3C)c12	-17%	-10%	?	15µM*	2%	4
Cc1ccc(F)cc1NC(=O)CCNC(=O)c1ccc([N+](=O)[O-])cc1	6%	3%	-23%	?	12%	-74*
Cc1ccc(-c2nc(C(=O)NCC3CCCO3)cc3c2[nH]c2ccccc23)cc1 (stereo unspecified)	-28%	?	2.3µM*	1.8µM*	18%	-60*
CCOc1cc(=O)n2c(c1C(=O)N1CCN(c3cccc(Cl)c3)CC1)CCCC2	/	/	/	/	6%	/
NC(=O)c1ccc(COC(=O)c2cc(Br)ccc2F)cc1	/	/	/	/	-4%	/
Cc1nc2cc(NC(=O)c3ccc(Cl)cc3)ccc2n1C	0%	-8%	-17%	-14%	-2%	0
CCCCn1nc(C(=O)Nc2ccc3c(c2)CCC3)c2ccccc2c1=O	/	/	/	/	2%	/
Cc1cccc(-c2cn[nH]c2C2CCN(C(=O)c3ccc4nccnc4c3)CC2)c1	/	/	/	/	-16%	/
